Data on 21 molecules can be found in PubChem BioAssay (EPA / NIEHS).

The source made the active and inactive calls. Rule for the calls: active = hit-call score of the fitted dose curve at least 0.9, where 1 is the maximum; inactive = score below 0.9.

Conditions in all cases: mRNA level, 48 h; actives raise or lower the signal
Read-out in assay [1]: Alkaline Phosphatase, Placental (ALPP) gene, ALPP (gene 250)
Nature of the assay: LTEA_HepaRG_ALPP: Life Technologies and Expression Analysis (LTEA) Assay for Alkaline Phosphatase, Placental (ALPP) gene using HepaRG (AID 2283468).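 For AC50: differentiated human HepaRG liver cells in serum-free induction medium; ALPP transcript by TaqMan qRT-PCR normalized to ACTB GAPDH and POLR2A.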 In short, it runs like this:
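HepaRG, 48 h plating then 48 h dosing, serum-free induction medium, 0.5% DMSO. 8 conc, half-log, max 100 uM, duplicates. Endpoint: ALPP transcript by qRT-PCR, housekeeping-normalized; gain or loss fitted vs DMSO.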

Read-out in assay [2]: Bcl-2 (BAD) gene, BAD (gene 572)
Nature of the assay: LTEA_HepaRG_BAD: Life Technologies and Expression Analysis (LTEA) Assay for Bcl-2 (BAD) gene using HepaRG (AID 2283469). In short, it runs like this:
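HepaRG, 48 h exposure, 8-pt half-log curve from 100 uM in 0.5% DMSO, duplicates. Readout: TaqMan qRT-PCR for BAD mRNA, housekeeping-normalised (ACTB/GAPDH/POLR2A); gain or loss fitted against DMSO baseline.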

Read-out in assay [3]: Bcl-2 (BAX) gene, BAX (gene 581)
Nature of the assay: LTEA_HepaRG_BAX: Life Technologies and Expression Analysis (LTEA) Assay for Bcl-2 (BAX) gene using HepaRG (AID 2283470). In short, it runs like this:
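Human HepaRG cells treated in duplicate for 48 h across eight concentrations (max 100 uM, 0.5% DMSO); BAX expression measured by qRT-PCR.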

Read-out in assay [4]: adenosine kinase (ADK) gene, ADK (gene 132)
Nature of the assay: LTEA_HepaRG_ADK: Life Technologies and Expression Analysis (LTEA) Assay for adenosine kinase (ADK) gene using HepaRG (AID 2283471). In short, it runs like this: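 Differentiated HepaRG cells dosed 48 h in serum-free induction medium, 0.5% DMSO vehicle, eight half-log concentrations from 100 uM, in duplicate. ADK mRNA by TaqMan qRT-PCR normalised to ACTB, GAPDH, POLR2A; bidirectional fit versus DMSO.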

Read-out in assay [5]: Alpha-fetoprotein (AFP) gene, AFP (gene 174)
Nature of the assay: LTEA_HepaRG_AFP: Life Technologies and Expression Analysis (LTEA) Assay for Alpha-fetoprotein (AFP) gene using HepaRG (AID 2283472).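 For AC50: AFP transcript by TaqMan qRT-PCR normalized to ACTB GAPDH and POLR2A.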 In short, it runs like this: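 Measures AFP mRNA change in HepaRG after 48 h chemical exposure (8 half-log concentrations, highest 100 uM, 0.5% DMSO). Fold change relative to DMSO, fitted in both directions.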

Read-out in the next assay: BCL2L11 (gene 10018)
Nature of the assay: LTEA_HepaRG_BCL2L11: Life Technologies and Expression Analysis (LTEA) Assay for Bcl-2 (BCL2L11) gene using HepaRG (AID 2283473). In short, it runs like this: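 Read-out is BCL2L11 transcript level by qRT-PCR, normalized to three housekeeping genes and fitted bidirectionally against 0.5% DMSO vehicle. HepaRG cells received chemicals for 48 h in serum-free induction medium, 100 uM down in half-log dilutions.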

Read-out in assay [6]: Bcl-2 (BID) gene, BID (gene 637)
Nature of the assay: LTEA_HepaRG_BID: Life Technologies and Expression Analysis (LTEA) Assay for Bcl-2 (BID) gene using HepaRG (AID 2283476). In short, it runs like this: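 Assay used HepaRG hepatic cells treated 48 h in serum-free medium with half-log dilutions from 100 uM. Endpoint: BID mRNA, qRT-PCR, normalized to ACTB/GAPDH/POLR2A.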

Read-out in assay [7]: Apolipoprotein A-V (APOA5) gene, APOA5 (gene 116519)
Nature of the assay: LTEA_HepaRG_APOA5: Life Technologies and Expression Analysis (LTEA) Assay for Apolipoprotein A-V (APOA5) gene using HepaRG (AID 2283474). In short, it runs like this:
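Readout is APOA5 transcript level by qRT-PCR on Fluidigm dynamic arrays, normalized to three housekeeping genes. HepaRG cultures received chemicals for 48 h at up to 100 uM (half-log steps, 0.5% DMSO), with gain or loss scored relative to DMSO.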

Read-out in assay [8]: Apoptosis regulator Bcl-2 (Homo sapiens) (UniProt P10415)
Nature of the assay: LTEA_HepaRG_BCL2: Life Technologies and Expression Analysis (LTEA) Assay for Bcl-2 gene using HepaRG (AID 2283475). In short, it runs like this: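 Each chemical was tested in duplicate on HepaRG cultures held in serum-free induction medium for 48 h, highest concentration 100 uM with half-log dilutions. Transcript levels came from multiplexed qRT-PCR, normalised to housekeeping genes; activity was scored in either direction relative to DMSO.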

Sequence of Apoptosis regulator Bcl-2 (Homo sapiens) (P10415 whole entry, looked up): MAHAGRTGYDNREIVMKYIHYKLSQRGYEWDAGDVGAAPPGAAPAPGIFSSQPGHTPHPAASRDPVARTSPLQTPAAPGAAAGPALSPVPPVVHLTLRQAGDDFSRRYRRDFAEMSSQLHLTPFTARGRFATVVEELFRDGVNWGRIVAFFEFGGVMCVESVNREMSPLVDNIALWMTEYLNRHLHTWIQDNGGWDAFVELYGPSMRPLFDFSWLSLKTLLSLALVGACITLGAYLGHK

Usually AC50 stands for the concentration giving half of the maximal activity seen. Take `CC(C)c1ccc(C(=O)N=C(N)N)cc1S(C)(=O)=O`: the AC50 is 0.59 µM (active) in assay [1]; 0.407 µM (active) in [2]; 7.39 µM (active) in [3]; 0.418 µM (active) in assay [4]; 0.35 µM (active) in [5]; 0.397 µM (active) in the assay with BCL2L11 (gene 10018). The AC50 in assay [6] is 0.367 µM (active).

Take `CN1CCCC1=O`: the molecule was called inactive (in [1]; in assay [3]; in assay [4]; in assay [5]; in the assay with BCL2L11 (gene 10018); in assay [7]). For the same molecule, the molecule was called inactive in assay [8] and in assay [6].

Take `Oc1ccc2c(c1)OC[C@@H](N1CCC(O)(c3ccc(F)cc3)CC1)[C@H]2O`: the result (in assay [1]; in assay [3]; in assay [4]; in assay [5]; in the assay with BCL2L11 (gene 10018); in assay [7]) was inactive. Further, in [6], the call was inactive.

On to `CCCCN(CCCC)CCCC`, for which the result (in [1]; in assay [3]; in [4]; in assay [5]; in the assay with BCL2L11 (gene 10018); in assay [7]) was inactive. For the same molecule, in assay [6], the molecule was classed as inactive.

For the molecule `CCCCCCC(=O)OCC`, the molecule was called inactive (in assay [1]; in assay [3]; in assay [4]; in assay [5]; with BCL2L11 (gene 10018); in [7]). The molecule was classed as inactive in assay [8] and in assay [6].

In the case of `Cc1ccccc1Cl`, the molecule was called inactive (in [1]; in assay [3]; in assay [4]; in assay [5]; with BCL2L11 (gene 10018); in assay [8]). In addition, the call in assay [6] was inactive.

Regarding `CCOC(=O)C(C)(C)Oc1ccc(Cl)cc1`, the outcome (in assay [1]; in [3]; in assay [4]; in [5]; with BCL2L11 (gene 10018); in [8]) was inactive. In [6], the result was inactive.

With `COc1ccc(C)cc1N`, the molecule was called inactive (in assay [1]; in [3]; in [4]; in assay [5]; with BCL2L11 (gene 10018); in assay [6]).

`Nc1ccc(S(=O)(=O)c2ccc(N)cc2)cc1`: the result (in [1]; in assay [3]; in assay [4]; in assay [5]; with BCL2L11 (gene 10018); in assay [8]) was inactive. The result in assay [6] was inactive.

Turning to `CC(C)(C)c1cc(O)c(C(C)(C)C)cc1O`, the AC50 in assay [1] was 90.8 µM (active); in assay [4] it was 76.7 µM (active); in assay [5] it was 77.7 µM (active); in assay [6], 84.3 µM (active). Further, the molecule was called inactive (in [2]; in assay [3]; with BCL2L11 (gene 10018)).

Turning to `C[Si]1(C)O[Si](C)(C)O[Si](C)(C)O[Si](C)(C)O1`, the molecule was classed as inactive (in [1]; in [3]; in assay [4]; in [5]; with BCL2L11 (gene 10018); in [7]). For the same molecule, the molecule was called inactive in assay [6].

`CNC(=O)[C@H]1O[C@@H](n2cnc3c(NCc4cc(Cl)ccc4OCc4cc(C)no4)ncnc32)[C@H](O)[C@@H]1N`: the outcome (in [1]; in [2]; in assay [3]; in assay [4]; in [5]; with BCL2L11 (gene 10018)) was inactive. For the same molecule, the molecule was called inactive in assay [8] and in [6].

With `COc1cc(S(=O)(=O)O)c(C)cc1N=Nc1c(O)ccc2cc(S(=O)(=O)O)ccc12`, the outcome (in assay [1]; in assay [2]; in [3]; in assay [4]; in assay [5]; with BCL2L11 (gene 10018)) was inactive. Besides, the call in [6] was inactive.

With `O=C(O)CCCCC(=O)O`, the call (in assay [1]; in [3]; in [4]; in [5]; in the assay with BCL2L11 (gene 10018); in assay [8]) was inactive. Besides, the call in assay [6] was inactive.

For the molecule `CC1=C(/C=C/C(C)=C/C=C/C(C)=C/CO)C(C)(C)CCC1`, the outcome (in assay [1]; in assay [3]; in assay [4]; in assay [5]; with BCL2L11 (gene 10018); in assay [8]) was inactive. For the same molecule, in assay [6], the molecule was called inactive.

As to `CCCCCCOCCO`, the molecule was classed as inactive (in assay [1]; in assay [3]; in assay [4]; in assay [5]; in the assay with BCL2L11 (gene 10018); in assay [8]). Further, the call in [6] was inactive.

As to `CC=Cc1ccc(O)c(OC)c1`, the call (in assay [1]; in assay [3]; in assay [4]; in assay [5]; with BCL2L11 (gene 10018); in assay [6]) was inactive.

Consider `CC(=O)OC/C=C(\C)CCC=C(C)C`, for which the outcome (in [1]; in assay [3]; in [4]; in [5]; with BCL2L11 (gene 10018); in assay [7]) was inactive. Besides, the call in assay [8] and in assay [6] was inactive.

As to `O=C(N[C@@H](Cc1ccccc1)[C@@H](O)C(=O)N1C[C@@H](O)[C@@H](O)C1)c1cc2cc(Cl)ccc2[nH]1`, the molecule was called inactive (in assay [1]; in [3]; in [4]; in assay [5]; with BCL2L11 (gene 10018); in [7]). In addition, the outcome in [8] and in assay [6] was inactive.

Regarding `C[C@]12C=CC(=O)C=C1CC[C@@H]1[C@@H]2C(=O)C[C@@]2(C)[C@H]1CC[C@]2(O)C(=O)CO`, the molecule was classed as inactive (in assay [1]; in assay [3]; in [4]; in assay [5]; in the assay with BCL2L11 (gene 10018); in assay [8]). The molecule was classed as inactive in [6].

Regarding `O=c1c(O)c(-c2ccc(O)c(O)c2)oc2cc(O)cc(O)c12`, the result (in assay [1]; in assay [3]; in [4]; with BCL2L11 (gene 10018); in [7]; in assay [8]) was inactive. In assay [6], the outcome was inactive. Moreover, in assay [5], the AC50 was 79 µM (active).
